Among the test systems are DU-145 prostate; K-562 leukemia; MALME-3M melanoma; MDA-MB-231 breast; RXF 393 renal; SF-268 CNS; SF-295 CNS; SF-539 CNS; UACC-257 melanoma; HCT-15 colon; HT29 colon; SNB-75 CNS; U251 CNS; PC-3 prostate; SK-MEL-5 melanoma; UACC-62 melanoma; LOX IMVI melanoma; SK-MEL-28 melanoma; SNB-19 CNS.
Common to all, as to assay: NCI-60 one-dose screen, 48 h (100 = growth as untreated, 0 = no growth, -100 = all killed)
What all share (details): 10 µM unless noted

Structures are written as SMILES. This is part of a sample that, as a whole, favours compounds with a hit. Of some 83,000 tested, about 20% had one in any assay.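 Single-concentration screen, 48 h exposure, 96-well plates. Endpoint: percent growth. Below 10 = active.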 Values without a mark were called inactive. Activity calls are given as the source filed them.

Take `C=C(C)[C@@H]1CC[C@]2(C)[C@H](CC=C3[C@@H]4CC(C)(C)CC[C@]4(CO)CC[C@]32C)[C@@]1(C)CCCN`: the growth is 44% in the experiment with DU-145 prostate; -47.7% (active) in the experiment with K-562 leukemia; -45.7% (active) in the experiment with MALME-3M melanoma; 27% with MDA-MB-231 breast; 31.6% in the experiment on RXF 393 renal; 67.6% with SF-268 CNS. In addition, the growth was 90.6% with SF-295 CNS; -61.5% (active) in the experiment with SF-539 CNS; -85.2% (active) in the experiment with UACC-257 melanoma; -71.6% (active) in the experiment with HCT-15 colon; -52.8% (active) in the experiment on HT29 colon; 39.7% in the experiment on SNB-75 CNS. For the same molecule, the growth in the experiment with U251 CNS is -86.8% (active); in the experiment with PC-3 prostate it was 21.3%; with SK-MEL-5 melanoma it was 55.4%; with UACC-62 melanoma, 98.8%; with LOX IMVI melanoma, -97.2% (active); with SK-MEL-28 melanoma, -88.4% (active).

For `O=C(CCl)NNc1nccc(Nc2ccc(S(=O)(=O)Nc3ccncc3)cc2)n1`, the growth with DU-145 prostate is 32.1%; in the experiment on K-562 leukemia, 17.6%; with MALME-3M melanoma, 32.2%; in the experiment with MDA-MB-231 breast, 46.7%; in the experiment on RXF 393 renal, 48.2%; in the experiment with SF-268 CNS, 37.6%. The growth in the experiment on SF-295 CNS was 67.7%; in the experiment on SF-539 CNS, 5.24% (active); in the experiment on UACC-257 melanoma, 52.1%; in the experiment on HCT-15 colon, 22.2%; in the experiment with HT29 colon it was 27.4%; with SNB-75 CNS, 54.7%. For the same molecule, the growth is 31.1% with SNB-19 CNS; -9.06% (active) in the experiment on U251 CNS; 56% in the experiment with PC-3 prostate; 7.95% (active) in the experiment with SK-MEL-5 melanoma; 31.4% in the experiment on UACC-62 melanoma; 17.6% in the experiment with LOX IMVI melanoma. The growth in the experiment with SK-MEL-28 melanoma was 53.7%.

Regarding `COc1ccc(/C=C/C(c2cc(OC)c(OC)c(OC)c2)n2ccnc2)cc1O` (stereo not given), the growth in the experiment with DU-145 prostate was 37.8%; with K-562 leukemia, 13.6%; in the experiment with MALME-3M melanoma it was 57.7%; in the experiment with MDA-MB-231 breast, 53%; in the experiment on RXF 393 renal, 33.1%; in the experiment with SF-268 CNS it was 56.1%. Moreover, the growth was 16.6% in the experiment with SF-295 CNS; 23.1% in the experiment with SF-539 CNS; 34.2% with UACC-257 melanoma; 24.9% in the experiment with HCT-15 colon; 71% with HT29 colon; 20% in the experiment with SNB-75 CNS. The growth was 47.3% with SNB-19 CNS; 27.1% with U251 CNS; 25.3% with PC-3 prostate; 17% in the experiment on SK-MEL-5 melanoma; 36.4% in the experiment with UACC-62 melanoma; 46.1% with LOX IMVI melanoma. In the experiment on SK-MEL-28 melanoma, the growth was 58.9%.

As to `COc1cc(/C=C/C(=O)c2ccc(-n3cc(CN4CCN(c5cc6c(cc5F)c(=O)c(C(=O)O)cn6C5CC5)CC4)nn3)cc2)ccc1O`, the growth with DU-145 prostate is 77.5%; in the experiment on K-562 leukemia, 40.5%; with MALME-3M melanoma it was 94.5%; in the experiment with MDA-MB-231 breast, 73.6%; in the experiment on RXF 393 renal it was 70.9%; in the experiment with SF-268 CNS it was 56.4%. Further, the growth in the experiment on SF-295 CNS was 80.2%; in the experiment on SF-539 CNS it was 60.1%; with UACC-257 melanoma, 87.7%; in the experiment with HT29 colon, 53.3%; in the experiment with SNB-75 CNS, 89.2%; with SNB-19 CNS, 53.8%. The growth was 34.3% in the experiment with U251 CNS; 74% in the experiment on PC-3 prostate; 78.7% in the experiment on SK-MEL-5 melanoma; 61.2% in the experiment on UACC-62 melanoma; 36.9% with LOX IMVI melanoma; 95.8% with SK-MEL-28 melanoma.

Take `CC(C)(C)n1cc(-c2ccnc(NCCCNS(=O)(=O)c3ccc(C(F)(F)F)cc3)c2)c(-c2cccc(F)c2)n1`: the growth is 92.6% in the experiment with DU-145 prostate; 30.9% in the experiment on K-562 leukemia; 105% in the experiment on MALME-3M melanoma; 93.8% with MDA-MB-231 breast; 92.2% in the experiment on RXF 393 renal; 87.2% in the experiment on SF-268 CNS. Also, the growth with SF-295 CNS was 94.7%; in the experiment with SF-539 CNS, 74.1%; with UACC-257 melanoma, 94.4%; in the experiment with HCT-15 colon it was 37.7%; in the experiment with HT29 colon it was 16.5%; in the experiment with SNB-75 CNS, 66.6%. For the same molecule, the growth in the experiment with SNB-19 CNS is 86.5%; with U251 CNS, 67.6%; with PC-3 prostate, 71.9%; with SK-MEL-5 melanoma it was 78.9%; with UACC-62 melanoma, 89.4%; in the experiment with LOX IMVI melanoma, 73.6%. Moreover, the growth in the experiment with SK-MEL-28 melanoma is 96.9%.

Regarding `O=C(O)[C@@H](Cc1ccc2ccccc2c1)NC(=O)n1c2ccccc2c2ccccc21`, the growth in the experiment with DU-145 prostate was 19.4%; in the experiment with K-562 leukemia it was 11.6%; with MALME-3M melanoma, 22%; in the experiment on MDA-MB-231 breast, 15.6%; with RXF 393 renal, 14.6%; with SF-268 CNS, 42.5%. For the same molecule, the growth with SF-295 CNS is 11.6%; in the experiment with SF-539 CNS, 1.16% (active); with UACC-257 melanoma, 57.7%; in the experiment on HCT-15 colon, 21.1%; in the experiment on HT29 colon, 4.59% (active); in the experiment with SNB-75 CNS, 20.1%. Besides, the growth in the experiment on SNB-19 CNS is 25.4%; with U251 CNS, 14.8%; in the experiment with PC-3 prostate, 26.7%; in the experiment with SK-MEL-5 melanoma it was 3.91% (active); with UACC-62 melanoma, 18.3%; with LOX IMVI melanoma, 35.9%. The growth in the experiment with SK-MEL-28 melanoma is 63.3%.

In the case of `Cc1ccc(C(=O)c2ccc(CC(=O)NN3C(=O)c4ccccc4C3=O)n2C)cc1`, the growth is 108% in the experiment on DU-145 prostate; 90.9% with K-562 leukemia; 101% in the experiment on MALME-3M melanoma; 93.9% with MDA-MB-231 breast; 102% with RXF 393 renal; 95.8% in the experiment with SF-268 CNS. The growth in the experiment on SF-295 CNS is 98.6%; in the experiment with SF-539 CNS, 97.3%; in the experiment on UACC-257 melanoma, 100%; in the experiment on HCT-15 colon, 103%; in the experiment on HT29 colon, 106%; with SNB-75 CNS it was 62.9%. Also, the growth in the experiment with SNB-19 CNS was 96.4%; in the experiment on U251 CNS, 95.8%; in the experiment on PC-3 prostate, 98.9%; with SK-MEL-5 melanoma, 99.8%; with UACC-62 melanoma it was 94.2%; in the experiment with LOX IMVI melanoma it was 94.1%. The growth in the experiment with SK-MEL-28 melanoma was 103%.

With `CC(C)(C)n1cc(-c2ccnc(NCCNS(=O)(=O)c3ccc(O)cc3)c2)c(-c2cccc(O)c2)n1`, the growth in the experiment with DU-145 prostate is 106%; in the experiment on K-562 leukemia, 56.1%; in the experiment with MALME-3M melanoma, 96.9%; in the experiment with MDA-MB-231 breast, 111%; in the experiment with RXF 393 renal it was 108%; in the experiment with SF-268 CNS, 94.4%. Also, the growth with SF-295 CNS was 101%; with SF-539 CNS, 95.3%; in the experiment on UACC-257 melanoma it was 99.1%; in the experiment on HCT-15 colon it was 107%; with HT29 colon, 76.9%; in the experiment on SNB-75 CNS, 74.4%. Moreover, the growth was 98.5% in the experiment on SNB-19 CNS; 82.4% with U251 CNS; 101% in the experiment with PC-3 prostate; 79.7% in the experiment with SK-MEL-5 melanoma; 101% in the experiment on UACC-62 melanoma; 106% in the experiment on LOX IMVI melanoma. Besides, the growth in the experiment with SK-MEL-28 melanoma was 98.9%.

The values are drawn from PubChem BioAssay (NCI).
